Hits are enriched below; roughly 3.3% of the tested compounds scored in any of these assays.
Hsp90 Hop PPI: changes Hsp90-Hop TPR2A binding signal, up or down. 0.44% of 71,000 active. AlphaScreen TPR2A-His6 binding biotin-Hsp90 C-terminal peptide. AID 595. Potency, µM (top dose mostly 57 µM), inactives show at the top dose activity change, negative = inhibition; active = well fitted curve in either direction with a large enough effect; inconclusive = small, poorly fitted or top-dose-only effect, or another doubt; note: potency is the fitted concentration of half-maximal effect; % is set by controls: 0 for no effect and ±100 for the full control effect
Pol III holo inh: DNA polymerase III holoenzyme inhibition. Potency, µM (series often up to 57.1 µM), for the others: top-dose activity change, negative = inhibition. reconstituted DNA polymerase III holoenzyme replication, biochemical. 0.25% of 71,000 active; note: potency is the fitted concentration of half-maximal effect; % is set by controls: 0 for no effect and ±100 for the full control effect
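Reconstituted *E. coli* holoenzyme (0.35 nM Pol III, 1 nM beta, 154 nM SSB, 2 nM primase) was preincubated with compound for 15 min at RT. Synthesis on 1.4 nM ssM13Gori ran 35 min, then was stopped with PicoGreen/EDTA and read as dsDNA fluorescence.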
YjeE inh: inhibitors of E. coli YjeE (TsaE). P0AF67. purified YjeE enzyme, qHTS inhibition assay. Potency, µM. 0.05% of 71,000 active
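Fluorescence polarization of a BODIPY Texas Red–ADP probe (2 uM) bound to purified YjeE (10 uM) was read after 15 min room-temperature incubation with compounds. Loss of polarization marks inhibitors; ADP serves as titrated control.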
15-hLO inh: 15-hLO (ALOX15) enzyme inhibition; purified 15hLO-1, xylenol orange hydroperoxide absorbance; AID 887; Potency, µM (highest dose often 57.1 µM), inactives show at the top dose activity change, negative = inhibition, usual class: inhibitors; 1.4% of 74,000 active; P16050; note: potency is the fitted concentration of half-maximal effect; % is set by controls: 0 for no effect and ±100 for the full control effect; nearly all actives have a fitted effect of over 55% in size
Target sequence (P16050 whole entry, looked up): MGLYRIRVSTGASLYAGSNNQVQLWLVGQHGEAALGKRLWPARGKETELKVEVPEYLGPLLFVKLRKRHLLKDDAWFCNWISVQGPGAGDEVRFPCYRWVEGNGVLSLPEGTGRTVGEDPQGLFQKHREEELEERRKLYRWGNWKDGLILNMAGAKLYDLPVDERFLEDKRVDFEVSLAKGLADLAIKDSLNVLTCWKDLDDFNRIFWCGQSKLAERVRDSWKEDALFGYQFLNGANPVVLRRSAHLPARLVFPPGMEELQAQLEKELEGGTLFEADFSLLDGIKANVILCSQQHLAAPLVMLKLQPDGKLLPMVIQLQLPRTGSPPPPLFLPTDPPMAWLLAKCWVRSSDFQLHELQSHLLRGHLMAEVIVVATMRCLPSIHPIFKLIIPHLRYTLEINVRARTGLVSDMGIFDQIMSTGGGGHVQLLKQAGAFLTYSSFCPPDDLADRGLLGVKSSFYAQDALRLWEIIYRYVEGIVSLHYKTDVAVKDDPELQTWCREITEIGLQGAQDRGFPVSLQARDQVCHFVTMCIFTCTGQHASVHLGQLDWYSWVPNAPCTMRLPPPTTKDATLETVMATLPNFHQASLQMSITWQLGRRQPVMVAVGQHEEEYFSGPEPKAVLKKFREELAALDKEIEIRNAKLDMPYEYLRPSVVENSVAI
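Compounds were preincubated 15 min at room temperature with 40 nM purified human enzyme (25 mM Hepes pH 7.5, 0.01% Triton X-100); 50 uM arachidonic acid reacted 6 min. Fe-xylenol orange detection, 30 min, absorbance ratio 573/405 nm.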
Tau filament bind: binds recombinant human tau filaments | AID 596 | Potency, µM (titrated, usually from 57.1 µM), without a hit: top-dose activity change, negative = inhibition | 2% of 71,000 active | P10636 | recombinant tau filaments, thioflavin S fluorescence, 15 h; filaments grown with octadecylsulfate alongside compound;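 note: potency is the fitted concentration of half-maximal effect; % is set by controls: 0 for no effect and ±100 for the full control effect; actives lower thioflavin S fluorescence by blocking filaments or displacing dye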
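His-tagged recombinant human tau (exons 2, 3, 10; 1 uM final) fibrillized with 30 uM sodium octadecylsulfate, 15 h at 37 C, in pH 7.4 HEPES buffer with 10 uM thioflavine S and 5 mM DTT. Reduced ThS fluorescence (450/510 nm) marks activity.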
* = called active by the depositor; i = inactive; ? = inconclusive; · = no result shown; ! = not active in a repeat; [ ] = remark or other dose. Unless noted, calls come from the whole dose curve; as a rule, active = well fitted curve in the direction sought with a large enough effect; inconclusive = small, poorly fitted or top-dose-only effect, or another doubt; inactive = no such curve, though single readings can be large; an effect the other way counts as inactive or inconclusive.

SMILES | Hsp90 Hop PPI | Pol III holo inh | YjeE inh | 15-hLO inh | Tau filament bind
Cc1cc(NC(=O)CCCC(=O)Nc2ccc(F)cc2)no1 | 0% | -6% | i | -2% | 3%
Oc1cc2c(cc1O)C1c3ccc(O)c(O)c3OCC1(O)C2 (stereo not drawn) | · | · | · | 5µM* | ·
Cc1ccc(S(=O)(=O)c2cc3c(=O)n4ccccc4nc3n(Cc3ccco3)c2=N)cc1C | -5% | -20% | i | 32µM* | i
CCOC(=O)C1CCN(Cc2ccc(O)c3ncccc23)CC1 | 5µM* | -10% | i | 14% | -16%
C=CCOC(=O)C(C(C)=O)C(NC(=O)OC)c1ccc2ccccc2c1 (stereo not drawn) | · | · | · | 2%[11.4 µM] | ·
COc1cccc(CCc2ccccc2OCC[C@@H]2C[C@@H](O)CN2C)c1 | · | · | · | 20µM* | ·
COC(=O)c1sc2nc(-c3ccco3)ccc2c1N | -4% | -7% | i | 2% | 5%
CCOCCCn1c(=N)c(C(=O)NCc2ccc3c(c2)OCO3)cc2c(=O)n3ccccc3nc21 | -4% | -3% | i | 5% | 5µM*
CCN1CCN(CCCNC(=O)c2cc3sccc3n2CC)CC1 | -1% | 5% | i | -10% | -24%
C[C@@H]1O[C@@H](OC[C@@H]2O[C@@H](Oc3c(-c4ccc(O)c(O)c4)oc4cc(O)cc(O)c4c3=O)[C@H](O)[C@H](O)[C@@H]2O)[C@H](O)[C@H](O)[C@@H]1O | 1% | -6% | i | · | ?
COc1cccc(-c2cc3nc(-c4ccccc4)cc(N4CCC5(CC4)OCCO5)n3n2)c1 | 20µM* | 4% | i | -5% | 28%
Cc1cc(C)nc(Nc2nc(=O)c3ccccc3s2)n1 | -3% | -4% | i | 7.9µM* | 33%
Nc1ncnc2c1ncn2[C@@H]1O[C@@H](COP(=O)(O)OP(=O)(O)OP(=O)(O)OP(=O)(O)OC[C@@H]2O[C@@H](n3cnc4c(N)ncnc43)[C@@H](O)[C@H]2O)[C@H](O)[C@@H]1O | -10% | -7% | 50µM* | -19% | -3%
OC[C@@H]1O[C@@H](n2cnc3c(N[C@@H]4C[C@@H]5CC[C@H]4C5)ncnc32)[C@@H](O)[C@H]1O | -1% | -6% | i | 12% | -8%
CCOc1cccc(-c2cc(C(=O)N/N=C/c3cccc(OC)c3O)[nH]n2)c1 | · | · | · | 7% | ·
COc1nc(Cl)nc(Cl)c1Cl (tested in a mixture with another compound) | -2%[11 µM] | -6%[11.4 µM] | i | -3%[11.4 µM] | 2%[11.4 µM]
CCCc1cc(=O)oc2cc(C)c(CN3CCCC3)c(O)c12 | -22% | -18% | i | 13µM* | 13µM*
C[C@H]1[C@H](O)[C@@H](C)C=CC=CC=CC=CC=CC=CC=C[C@H](O[C@@H]2O[C@@H](C)[C@H](O)[C@@H](N)[C@@H]2O)C[C@@H]2O[C@](O)(C[C@@H](O)C[C@@H](O)[C@@H](O)CC[C@@H](O)C[C@@H](O)CC(=O)O[C@H]1C)C[C@H](O)[C@H]2C(=O)O | -4%[11 µM] | 0%[11.4 µM] | i | 2µM* | -1%[11.4 µM]
CSCCC=O | -1% | -3% | i | 1% | 1%
CCCCCCOC(=O)C(C#N)c1nc2ccccc2nc1N1CCN(CC)CC1 (stereo not drawn) | -9% | -3% | i | -29% | 1µM*
O=C(Nc1ccccc1N1CCCC1)c1ccc(Br)o1 | -10% | -4% | i | -8% | -18%
N#Cc1ccsc1NC(=O)CSc1ncnc2ccccc12 | -7% | 0% | i | -3% | 20µM*
C=CC[C@@H]1C=C[C@@H](O/N=C\C[C@@H]2C=C[C@H](OC(C)=O)[C@H](COC(C)=O)O2)[C@@H](CO)O1 | · | · | · | 10%[11.4 µM] | ·
Cc1c2oc3c(C)ccc(C(=O)N[C@@H]4C(=O)N[C@@H](C(C)C)C(=O)N5CCC[C@@H]5C(=O)N(C)CC(=O)N(C)[C@@H](C(C)C)C(=O)O[C@H]4C)c3nc-2c(C(=O)N[C@@H]2C(=O)N[C@@H](C(C)C)C(=O)N3CCC[C@@H]3C(=O)N(C)CC(=O)N(C)[C@@H](C(C)C)C(=O)O[C@H]2C)c(N)c1=O | -5% | 0.13µM* | i | ? | ?
CC(=NC1CCCCC1)C1=C(O)c2ccccc2C1=O | -5% | -2% | i | 0% | 16µM*
SMILES | Hsp90 Hop PPI | Pol III holo inh | YjeE inh | 15-hLO inh | Tau filament bind
CC(C)=C[C@H]1[C@@H](C(=O)Oc2ccccc2C(C)C)C1(C)C | ? | -10%[11.4 µM] | i | 4%[11.4 µM] | 4%[11.4 µM]
CC1CCCO1 (stereo not drawn) | -5% | -5% | i | -5% | -17%
CC(C)(C)c1cc(/C=C(\C#N)C(N)=S)cc(C(C)(C)C)c1O | ? | -4% | i | ? | -19%
CC(C)[C@H]1C(=O)C(C(N)=O)=C(O)[C@]2(O)C(=O)C3=C(O)c4c(O)ccc(N(C)C)c4C[C@H]3C[C@@H]12 | ? | -7% | i | 16% | -14%
O=C1Cc2c([nH]c3ccc(Br)cc23)-c2ccccc2N1 | -1% | -5% | i | -11%[25.6 µM] | 32µM*!
N#C/C(=C\c1ccc(O)c(O)c1)C(=O)NCCCc1ccccc1 | 5µM*! | -8% | i | 2.5µM* | -18%
COc1ccc(O)c(-c2cc(-c3cccs3)[nH]n2)c1 | -7% | -3% | i | 25µM* | -7%
O=C1[C@@H]2[C@H]3[C@H](O)[C@H](O)C/C(=N/OCc4ccccc4)[C@@H]3CC[C@H]2C(=O)N1c1ccc(F)cc1F | · | · | · | 16%[11.4 µM] | ·
CCCCCCc1c(O)c2ccccc2[nH]c1=O | 2% | -6% | i | 1% | -17%
Cc1ccc(C2C3CSCC=C3C(C#N)=C(N)C2(C#N)C#N)cc1 (stereo not drawn) | -8% | 0% | i | 25µM* | 97%
CCOC(=O)c1cc(-c2ccco2)nc2c1c(C)nn2CCC#N | -11% | 3% | i | ? | 16µM*
Fc1ccc(Nc2nc(-c3ccoc3)nc3ccccc23)cc1 | -4% | -10% | i | 0% | 13µM*
CCOC(=O)CSc1cccc2cccnc12 | 16µM* | -5% | i | -21% | -7%
Cn1cccc1C(=O)OCC(=O)c1cc2ccccc2o1 | -3% | -2% | i | -7% | 16µM*
Cn1cccc1C(=O)OCC(=O)Nc1cc(C(C)(C)C)nn1-c1ccccc1 | ? | -1% | i | -3% | -10%
COC(=O)C/C=C\[C@@H](C)[C@@H](/C=N\O[C@@H](C)c1cn([C@H]2COC[C@H]2O)nn1)NS(=O)(=O)c1ccc(C)cc1 | · | · | · | 7%[11.4 µM] | ·
COc1ccc(S(=O)(=O)Nc2ccc3c(c2)OCO3)cc1C(=O)O | · | · | · | -2% | ·
O=C(O)c1cccc(-n2cccc2/C=N/O)c1 | 0% | 16µM* | i | -25% | 0%
COc1ccc(OC)c(N2Cc3cc(C)c(C)cc3C2)c1 | ? | -1% | i | -16% | 16µM*
COc1cc(O)c(C(=O)/C=C/c2ccc(O)c(OC)c2)c(OC)c1 | · | · | · | -40% | ·
O=c1c2ccccc2nc2n1CCC2 | ? | -10% | ? | 3.2µM* | 2%
O=c1c2ccccc2sn1-c1ccc(S(=O)(=O)N2CCCC2)cc1 | -5% | -4% | i | 0.1µM* | 1%
Cc1cccc(CNc2nc(-c3ccoc3)nc3ccccc23)c1 | -6% | -10% | i | -12% | 16µM*
CC1(C)[C@@H](O)CC[C@@]2(C)[C@H]1CC[C@]1(C)[C@H]2C(=O)C=C2[C@@H]3C[C@@](C)(C(=O)O)CC[C@]3(C)CC[C@@]21C | -5% | -8% | i | · | ?
